Among all 69,000 compounds or so, about 8,600 (12%) showed an effect of 50% or more. What follows is part of a selection rich in strong results, with near analogues and random picks from the rest.
tested on: Plasmodium berghei; test: Screen against P. berghei liver stage (PbLuc), transformed with Luciferase, at 10uM; format: functional, HepG2; settings: tested at 10 uM

Point of comparison: COc1ccc(-c2nc(CN3CCN(CCO)CC3)co2)cc1, INHIBITION 59.7%. Against it:
- CN(C)Cc1cc(=O)n2c(n1)CN(S(=O)(=O)C1CC1)CCC2 — lower, 21.6%
- O=C(CCn1cccn1)N1C[C@H]2CC[C@@H](C1)N(Cc1ccccn1)C2=O — lower, 8.47%
- N#Cc1cc2cc(Cl)cnc2nc1O — lower, -26.3%
- CC(C)(C(=O)NCC1CCN(Cc2ccccn2)C1)c1ccccc1 (stereo not drawn) — lower, 49.2%
- O=C1NCCCc2[nH]c(C3CCCN(C(=O)C4CC4)C3)nc21 (stereo not drawn) — lower, 26.8%
- CC(C)OCCN1CCN(c2ccc(CN(C)C)cn2)CC1 — lower, 25.4%
- CC(O)CN1CCN(Cc2coc(-c3ccccc3Cl)n2)CC1 (stereo not drawn) — lower, -66.7%
- COCCN1CCN(Cc2coc(-c3ccccc3Cl)n2)CC1 — higher, 63.8%
- CN1CCOC(CNCc2coc(-c3cccc(F)c3)n2)C1 (stereo not drawn) — lower, 57.8%
- CN1CCOC(CNCc2coc(-c3ccccc3)n2)C1 (stereo not drawn) — lower, 22.5%
- CCN1CCN(Cc2coc(-c3cccc(F)c3)n2)CC1 — higher, 65.2%
- CC(O)CN1CCN(Cc2coc(-c3ccccc3)n2)CC1 (stereo not drawn) — lower, 1.45%
- CC(=O)N1CCN(Cc2coc(-c3cccc(F)c3)n2)CC1 — lower, -14.7%
- OCCN1CCN(Cc2coc(-c3cccc(Cl)c3)n2)CC1 — lower, 33.3%
- OCCN1CCN(Cc2coc(-c3ccccc3)n2)CC1 — lower, 59%
- OCCN1CCN(Cc2coc(-c3cccc(F)c3)n2)CC1 — lower, 48.4%
- OCCN1CCN(Cc2coc(-c3ccccc3Cl)n2)CC1 — lower, -113%
- CN1CCOC(CNCc2coc(-c3cccc(Cl)c3)n2)C1 (stereo not drawn) — lower, 33.7%
- NC(=O)c1cc(C2CCCN(CCOc3ccc(F)cc3)C2)n[nH]1 (stereo not drawn) — lower, 27.25%
- CC(NCc1cc(O)c2cccc(F)c2n1)c1ccc(S(C)(=O)=O)cc1 (stereo not drawn) — lower, 15.1%
- CCS(=O)(=O)Nc1ccc2c(c1)OCC(C)(C)C(=O)N2C — lower, 25.8%
- O=C(NC1CCCC1)C1(Cc2cc(C3CCOC3)no2)CCNCC1 (stereo not drawn) — lower, 26.7%
- COc1ccc(NCc2nc(=O)n(CCC(C)C)[nH]2)cc1 — lower, -27.6%
- c1ccc2c(c1)ccn2CCCNC1CCOC2(CCOCC2)C1 (stereo not drawn) — lower, -27.5%
- CCN1CCOC(CNCc2csc(C)n2)C1 (stereo not drawn) — lower, -65.3%
- Cc1ccc(-c2nc(CN3CCN(CCO)CC3)co2)cc1 — lower, 27.4%
- Cc1nc(CNCC2CN(C)CCO2)cs1 (stereo not drawn) — lower, 51.6%
- COc1ccc(-c2nc(CN3CCCS3(=O)=O)co2)cc1 — lower, -91.4%
- Cc1nc(COc2ccc(CNCC3CN(C)CCO3)cc2)cs1 (stereo not drawn) — lower, 32.4%
- Cc1cc(N2CCOC(c3ccccn3)C2)nc(N)n1 (stereo not drawn) — lower, 2.6925%
- CC(Cn1ccnc1)NC(=O)N1CCN(Cc2cccs2)CC1 (stereo not drawn) — lower, 49.1%
- O=S(=O)(NC1CCC12CCN(CC1CCOCC1)CC2)c1ccccc1 (stereo not drawn) — lower, 36.4%
- Cc1n[nH]cc1CNC1CCN(c2ccccc2)CC1 — lower, 49.9%
- FC(F)(F)c1cccc(N2CCC(NCc3cccnc3)CC2)c1 — higher, 71.2%
- O=C(c1ccoc1)N1CCC(NCc2cccnc2)CC1 — lower, 10.2%
- Cc1n[nH]cc1CNC1CCN(c2ccc(F)cc2)CC1 — lower, 49.9%
- COCCN1CCC(NCc2cccnc2)C1 (stereo not drawn) — lower, -27.3%
- Cc1n[nH]cc1CNC1CCN(c2cccc(C(F)(F)F)c2)CC1 — higher, 78.6%
- CC1CN(Cc2ccc(C#N)cc2F)CCN1Cc1nccn1C (stereo not drawn) — lower, 11.433%
- Cc1ccc(CN2CCCn3cnc(COCC4CC4)c3C2)o1 — lower, -49.1%
- CN(CCc1ccccn1)C(=O)CCC1CCCN(c2ccncc2)C1 (stereo not drawn) — lower, 26.8%
- O=C(C1CCOCC1)N1CCO[C@H]2[C@H](Oc3cccnc3)CC[C@@H]21 — lower, 10%
- CC(C)c1noc(C[S+]([O-])CC(=O)Nc2ccc(F)c(F)c2)n1 (stereo not drawn) — lower, 51.3%
- CC(C)c1noc(C[S+]([O-])CC(=O)Nc2cc(F)ccc2F)n1 (stereo not drawn) — lower, 56.3%
- CC(C)c1noc(CCCC(=O)Nc2cccc(F)c2)n1 — lower, 27%
- CC(C)NC(=O)c1cccc(NC(=O)CCCc2nc(C(C)C)no2)c1 — lower, -8.87%
- CC(C)c1noc(CN2CCN(C(=O)c3cc(Cl)ccc3F)CC2)n1 — lower, -17%
- CC(C)c1noc(CCC(=O)Nc2cc(F)ccc2F)n1 — lower, 34%
- CCN(Cc1ccco1)C(C)c1nc(C(C)(C)C)no1 (stereo not drawn) — lower, 2.9%
- CCn1cnnc1CNC(=O)Cc1ccc2c(c1)OCCO2 — lower, 1.78%
- O=C(NC[C@]1(O)CN(Cc2ccccc2F)C[C@H]1O)c1cscn1 — lower, 14.5%
- CCn1c(CC2CCN(S(=O)(=O)c3cccs3)CC2)nn(C)c1=O — lower, 41.5%
- Cc1noc(C)c1CNCc1c(C(C)C)nn(C)c1N1CCOCC1 — lower, 34.5%
- Cc1cccc(-n2ncc(C(=O)N3CCn4c(C)nnc4C3)c2C)c1 — higher, 60.6%
- Cc1cccc(-n2c(C)cc(C(=O)N3CCn4c(C)nnc4C3)c2C)c1 — lower, 35.3%
- Cc1nnc2n1CCN(C(=O)c1cc(C)n(-c3ccccc3)c1C)C2 — lower, 44.3%
- COc1ccc2nnc(CCCC(=O)NCc3ccccc3)n2n1 — lower, 44.4%
- CCc1ccc(CN2CCC3(CC2)C(=O)N(C)CCN3CC2CC2)cc1 — lower, -17.1%
- COC[C@@]12CC[C@@H](N3CCOCC3)C[C@H]1CCN(c1ncccc1Cl)C2 — lower, 13.5%
- COC[C@@]12CC[C@@H](N3CCOCC3)C[C@H]1CCN(c1ccc(Cl)cn1)C2 — lower, 16.7%
- COC[C@@]12CC[C@@H](N3CCOCC3)C[C@H]1CCN(c1ncccc1C)C2 — lower, 45.8%
- COC[C@@]12CC[C@@H](N3CCOCC3)C[C@H]1CCN(c1cc(C)ccn1)C2 — higher, 70.3%
- COC[C@@]12CC[C@@H](N3CCOCC3)C[C@H]1CCN(c1ncccn1)C2 — lower, 53.5%
- COC[C@@]12CC[C@@H](N3CCOCC3)C[C@H]1CCN(c1cnccn1)C2 — lower, -15.1%
- O=C(Cn1cnc2sccc2c1=O)NCCc1nnc2ccccn12 — lower, 46.4%
- COCC(=O)N1CCc2ccc(=O)n(CC3CC3)c2CC1 — lower, -13.2%
- c1csc(CNCC2COCc3c(-c4ccoc4)nnn3C2)n1 (stereo not drawn) — lower, 13.1%
